esBAF inh = inhibitors of esBAF chromatin remodeling in mouse ES cells; Bmi1-luciferase knock-in reporter, 24 h; 100% = twice the neutral-well signal; reporter increase, % at 12.5 µM; actives 2% (n = 350,000); in the data active means activation above about 40%; inconclusive means no clear call, values can overlap the other calls;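 further: 0% = median of the plate's neutral control wells and 100% = double that signal; a rise in the Bmi1 reporter signal indicates esBAF inhibition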
C2C12 statin = protects C2C12 myotubes from simvastatin toxicity | AID 602340 | actives 0.78% (n = 330,000) | ATP luminescence, 48 h; scaled: DMSO 0, geranylgeraniol control 100 | rescue of ATP level, % at 7.49 µM;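 active means mean ATP rescue above about 67%, or every replicate alone reaching that limit, limit read from the data, passing the limit was not always enough; inconclusive means no clear call, values can overlap the other calls; inactive means mean under the limit and some replicate under it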;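 further: myotubes were challenged with 10 µM simvastatin during compound exposure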
MITF TRPM1 HTS = increases MITF-driven TRPM1 promoter luciferase signal. SK-MEL-5 TRPM1-promoter luciferase, 24 h; % of positive control, neutral wells = 0. activation, % at 12.5 µM. actives 0.75% (n = 300,000);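 active means mean activation of at least 80% with every replicate also reaching 80%; inconclusive means mean reaches 80% but some replicate falls short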;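 further: 0% = neutral control wells and 100% = parthenolide positive control wells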
Wnt bcat act = Wnt/beta-catenin pathway activation | Wnt/beta-catenin reporter cell assay, activator, plate reader | activation, % at 9.35 µM | actives 1.2% (n = 300,000) | AID 743398; in the data active means activation above about 30%, passing the limit was not always enough; inconclusive means no clear call, values can overlap the other calls;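 further: 0% = neutral control wells and 100% = positive control wells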
Rtt109 Vps75 = C. albicans Rtt109 histone acetyltransferase inhibition. Q5AAJ8. purified Rtt109/Vps75, ThioGlo CoA-SH fluorescence, 4 h. inhibition, % at 34.9 µM. actives 0.16% (n = 330,000);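 active means inhibition of at least 50% in every replicate; inconclusive means best replicate reaches 50% inhibition but some replicates fall short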
Target sequence (Q5AAJ8 whole entry, looked up): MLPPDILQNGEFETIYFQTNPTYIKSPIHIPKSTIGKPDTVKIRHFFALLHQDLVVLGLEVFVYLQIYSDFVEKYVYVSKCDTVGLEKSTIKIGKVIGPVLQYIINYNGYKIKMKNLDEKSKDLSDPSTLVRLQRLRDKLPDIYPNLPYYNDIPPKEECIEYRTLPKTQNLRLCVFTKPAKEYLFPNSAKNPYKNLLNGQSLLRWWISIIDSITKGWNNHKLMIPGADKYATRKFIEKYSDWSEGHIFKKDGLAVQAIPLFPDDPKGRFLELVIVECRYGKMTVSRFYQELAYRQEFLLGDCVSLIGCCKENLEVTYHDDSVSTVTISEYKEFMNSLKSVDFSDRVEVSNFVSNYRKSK
Numbers without * were called inactive; ? = inconclusive; · = no result shown; + = active, no number. Shown are actives, neighbours in structure and some others; about 3.1% of the full set was active somewhere.

SMILES	esBAF inh	C2C12 statin	MITF TRPM1 HTS	Wnt bcat act	Rtt109 Vps75
CCCCn1c(SCC(=O)N2CCCCC2)nc2cc(S(N)(=O)=O)ccc21	-3	7	-14	·	-12
O=C(OCc1ccccn1)c1ccc(COc2ccc3ccccc3c2)o1	53*	12	49	-2	-1
C[C@@H]1CN([C@@H](C)CO)C(=O)Cc2cc(NS(=O)(=O)c3ccccc3)ccc2O[C@H]1CN(C)Cc1ccc2c(c1)OCO2	0	7	·	·	·
CC(=O)N1c2ccc(S(=O)(=O)NCCC(=O)NCc3ccc(N(C)C)cc3)cc2CC1C (configuration not stated)	1	92*	-6	-2	9
O=C(C[C@@H]1C=C[C@H](NS(=O)(=O)c2ccccc2)[C@H](CO)O1)NCc1ccncn1	-5	-2	·	·	·
O=C(O)c1cc(-c2ccc(/C=C3/SC(=S)N(Cc4ccccc4)C3=O)o2)ccc1Cl	54*	-2	2	-1	17
CC(C)C(NC(=O)OCc1ccccc1)C(=O)OCC(=O)N1CCCCC1 (configuration not stated)	72*	-10	·	·	4
O=C(Nc1cccnc1N1CCOCC1)c1ccco1	·	·	1	41*	-6
COCC(=O)Nc1ccc2c(c1)C(=O)N(C)C[C@H](OC)[C@@H](C)CN(Cc1ccncc1)[C@@H](C)CO2	-5	2	·	·	·
CCC(CC)C(=O)NCCc1cc2cc(C)c(C)cc2[nH]c1=O	-1	-21	2	-5	-9
O=S(=O)(Nc1ccc(O)c(Sc2nc3ccccc3s2)c1)c1cccc2ccccc12	·	·	2	-2	58*
CCOC(=O)C1CCN(S(=O)(=O)c2cc(Br)cc3c2N(C(C)=O)C(C)C3)CC1 (configuration not stated)	-1	88*	-1	0	-3
O=C(Nc1ccccc1Cl)Nc1ccccc1Cl	·	·	39	13	-7
O=C(/C=C/c1ccccc1)NCCc1ccccc1	89*	8	·	1	3
C[C@@H]1CN([C@@H](C)CO)C(=O)c2cc(-c3cccc(C#N)c3)cnc2O[C@@H]1CN(C)Cc1ccncc1	2	5	·	·	·
COc1ccccc1S(=O)(=O)N1CC[C@H]2[C@H](CO)Nc3ccc(-c4ccccc4F)cc3[C@H]21	3	-9	·	·	·
COc1ccc(S(=O)(=O)N(C)C[C@H]2Oc3ccc(NC(=O)CCN4CCOCC4)cc3CC(=O)N([C@@H](C)CO)C[C@@H]2C)cc1	-2	22	·	·	·
O=C(OCc1ccccc1)c1cccc(-c2nnn(Cc3ccccc3)n2)c1	39	8	23	45*	6
C(=C\c1ccccc1)/C=N/N1CCN(c2ccccn2)CC1	·	·	85*	·	0
CC1=NN(c2ccccc2)C(=O)C1N=Nc1ccccc1 (configuration not stated)	·	·	22	57*	·
CCOC(=O)Cn1c(N2CCOCC2)nc2c1c(=O)[nH]c(=O)n2C	-6	118*	1	-3	-6
O=C1OC(c2ccccc2)=C/C1=C/c1cccs1	26*	·	7	3	2
CCn1cnc2cc(NCc3ccc(Cl)cc3)ccc21	55*	-5	61	34*	-1
Cc1cc2nc(-c3ccc(SCC(=O)N4CCc5ccccc54)nc3)[nH]c2cc1C	75*	-30	21	-5	-7
C[C@H](CO)N1C[C@H](C)[C@@H](CN(C)S(=O)(=O)c2cn(C)cn2)Oc2ccc(NC(=O)Nc3cccc4ccccc34)cc2CC1=O	-1	35	·	·	·
SMILES	esBAF inh	C2C12 statin	MITF TRPM1 HTS	Wnt bcat act	Rtt109 Vps75
O=S(=O)(Nc1cc(Sc2ncn[nH]2)c(O)c2ccccc12)c1ccccc1	·	·	-36	0	+
CCOC(=O)c1c(NC(=O)CSc2nnc(C)s2)sc2c1CCC(C)C2 (configuration not stated)	-5	98*	13	·	15
COc1cccc(C(=O)Nc2cccc(-c3ccc(N4CCOCC4)nn3)c2)c1OC	20	-32	?	28	·
C[C@H](CO)N1C[C@H](C)[C@H](CN(C)C(=O)NC2CCCCC2)Oc2ccc(NS(=O)(=O)c3cn(C)cn3)cc2CC1=O	3	1	·	·	·
Cc1[nH]n(-c2ccccc2)c(=O)c1N=Nc1ccccc1	·	·	24	-2	3
Cc1nc2c(-c3ccc(Cl)cc3)cnn2c(N)c1-c1ccc(F)cc1	-19	-66	·	-3	5
CC(=O)Nc1cc2oc3ccccc3c2cc1[N+](=O)[O-]	?	21	·	17	·
COc1ccccc1NC(=O)N[C@H]1C=C[C@H](CC(=O)NCc2ccc(Cl)c(Cl)c2)O[C@@H]1CO	17	38	·	·	·
C[C@@H]1CCCCO[C@@H](CN(C)C(=O)Nc2ccc3c(c2)OCO3)[C@H](C)CN([C@H](C)CO)C(=O)c2cc(N(C)C)ccc2O1	-4	37	·	·	·
O=S(=O)(Nc1ccccc1)c1cccc2nonc12	-1	3	-8	1	-1
COc1ccc(CCNc2ncccc2C#N)cc1OC	54*	12	75	19	-5
CC1CCCC(C)N1C(=O)c1cc(-c2cccs2)on1 (configuration not stated)	48*	-10	78	·	4
CCCNC(=O)N(C)C[C@@H]1Oc2ncc(C#C[C@@H](C)O)cc2C(=O)N([C@@H](C)CO)C[C@H]1C	1	·	·	·	·
CCC(=O)Nc1nc(-c2ccccc2)ns1	43*	-9	·	·	0
CCCCc1nnc(NC(=O)c2oc3ccccc3c2C)s1	63*	1	37	3	-6
Cc1nc(C)c(-c2csc(NCc3ccccc3)n2)s1	·	·	14	-2	12
O=C(CNC(=O)c1cccc(Br)c1)N/N=C/c1cccs1	-1	2	·	-3	59*
COc1ccc2oc(C(=O)OCC(=O)Nc3ccc(C)c(S(=O)(=O)N4CCOCC4)c3)c(C)c2c1	79*	-7	·	-2	·
CC(C)Cc1cc(C(=O)Nc2cc(Cl)ccc2Cl)no1	11	7	-4	3	-12
C[n+]1ccccc1/C=C/c1ccc2ncccc2c1	71*	1	·	-1	1
CNC(=O)C[C@@H]1CC[C@H]2[C@@H](COc3ccc(NC(=O)c4ccc5c(c4)OCO5)cc3C(=O)N2C)O1	5	-14	·	·	·
CC(C)(C)c1ccc(/C=C/C(=O)N2CCc3ccccc3C2)cc1	-1	-22	10	-1	26
O=C(COC(=O)c1c(F)cccc1Cl)NC1CCCCC1	·	8	85*	16	-5
CCN(CC)C(=O)c1ccc(NS(=O)(=O)c2ccccc2)cc1	7	103*	-12	-4	-11
O=[N+]([O-])c1ccc(C=CC=Cc2ccccc2)cc1	56*	0	·	0	·
Cc1ccc(-n2c(C(C)C)nc3oc4ccccc4c(=O)c3c2=O)cc1	·	·	44	65*	4
O=C(Nc1ccc2[nH]ccc2c1)c1cccs1	8	-13	106*	12	-2
O=C(CSc1nc2c(cnn2-c2ccccc2)c(=O)[nH]1)N1CCOCC1	-5	142*	2	·	-5
